Reference: PubChem BioAssay (EPA / NIEHS)
“And” between values parts separate entries of the source, which are not always exact repeats. Equal values may be shown once. Records with an inconclusive call do not appear. The source made the active and inactive calls. Rule for the calls, unless noted: active = hit-call score of the fitted dose curve at least 0.9, where 1 is the maximum; inconclusive = response in the unintended direction; inactive = score below 0.9.

How the values were obtained:
[1] = CCTE_Mundy_HCI_hN2_NOG_NeuronCount: CCTE's Neurite Outgrowth Assay in human hN2 cells for Neuron Count, Mundy Lab (AID 2284221)
Outline: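 Read-out is the number of betaIII-tubulin-positive neurons imaged by automated high-content analysis, with DMSO as negative control.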

[2] = CCTE_Mundy_HCI_Cortical_Synap_Neur_Matur_CellBodySpotCount: CCTE's Synaptogenesis and Neurite Maturation Assay in rat cortical cells for Cell Body Spot Count, Mundy Lab (AID 2284223; active = hit-call score of the fitted dose curve at least 0.9, where 1 is the maximum; inactive = score below 0.9)
Outline: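 Read-out: cell body-associated synaptophysin puncta per neuron, imaged after MAP2, synaptophysin and Hoechst staining. Rat cortical cells, AraC DIV 5, chemical dosing DIV 7, fixation DIV 12. Activity fitted in positive direction relative to DMSO baseline.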

[3] = CCTE_Mundy_HCI_Cortical_NOG_NeuronCount: CCTE's Neurite Outgrowth Assay in rat cortical cells for Neuron Count, Mundy Lab (AID 2284236);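 note: neurons counted by imaging betaIII-tubulin and Hoechst stained cortical cells; cells exposed to compound for about 48 hours before fixation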
Outline: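 Read-out: neuron number by high-content imaging of betaIII-tubulin (Alexa Fluor-488) and Hoechst-labelled rat primary cortical cells.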

[4] = CCTE_Mundy_HCI_hNP1_Casp3_7: CCTE's Caspase-Glo 3/7 Assay in human neuroprogenitor cells for Apoptosis, Mundy Lab (AID 2284240; active = hit-call score of the fitted dose curve at least 0.9, where 1 is the maximum; inactive = score below 0.9)
Outline: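 Neuroepithelial-lineage stem cells from WA09 embryonic cells were treated with chemicals after 40–44 h of culture. Twenty-four hours later, caspase-3/7 activation was detected luminescently after a 30 min room-temperature reagent step, with DMSO as baseline.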

[5] = target: Cellular tumor antigen p53 (Homo sapiens) (UniProt P04637); test: TOX21_p53_BLA_p2_ratio: Tox21 HCT-116 p53 Agonism Beta-lactamase Assay, Ratio, Phase 2 (AID 2283592)
Outline: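 In this cell-based reporter format, HCT116 cells were dosed with chemicals delivered from DMSO by 217-fold dilution and incubated 16 h at 37C. Emission at 460 and 530 nm after 2 h CCF4-AM loading provided the ratio, fitted upward versus DMSO.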

[6] = target: Cellular tumor antigen p53 (Homo sapiens) (UniProt P04637); test: TOX21_p53_BLA_p3_ratio: Tox21 HCT-116 p53 Agonism Beta-lactamase Assay, Ratio, Phase 3 (AID 2283596)
Outline: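 HCT116 p53-bla cells (4000/well) given compound in DMSO (217-fold dilution) after 5 h, incubated 16 h at 37C. CCF4-AM substrate 2 h at room temperature; 460/530 nm emission ratio, gain fitted against DMSO.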

[7] = target: Cellular tumor antigen p53 (Homo sapiens) (UniProt P04637); test: TOX21_p53_BLA_p4_ratio: Tox21 HCT-116 p53 Agonism Beta-lactamase Assay, Ratio, Phase 4 (AID 2283601)
Outline: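 HCT116 cells carrying an inducible beta-lactamase reporter were plated at 4000 cells/well, rested 5 h, then exposed to compounds in DMSO (217-fold dilution) for 16 h at 37C. CCF4-AM substrate was loaded 2 h at room temperature; 460/530 nm emission ratio scored gain-of-signal versus DMSO.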

[8] = target: Cellular tumor antigen p53 (Homo sapiens) (UniProt P04637); test: TOX21_p53_BLA_p5_ratio: Tox21 HCT-116 p53 Agonism Beta-lactamase Assay, Ratio, Phase 5 (AID 2283599)
Outline: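 HCT-116 cells carrying a p53-inducible beta-lactamase reporter were seeded at 4000 cells/well and dosed after 5 h with compound in DMSO (217-fold dilution). After 16 h at 37C, CCF4-AM substrate was added for 2 h, and the 460/530 nm emission ratio was scored as gain-of-signal versus DMSO.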

[9] = TOX21_p53_BLA_p5_viability: Viability Assessment in the Tox21 HCT-116 p53 Agonism Beta-lactamase Assay, Phase 5 (AID 2283600)
Outline: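 Compounds, pinned from DMSO at 217-fold dilution, were left on the cells for 16 h. The viability endpoint was ATP content measured by CellTiter-Glo luminescence, where falling signal reflects cytotoxicity.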

PGR (gene 5241) [10] = target: PGR (gene 5241) (UniProt P06401); test: TOX21_PR_BLA_Followup_Antagonist_ratio: Tox21 HEK293 Progesterone Receptor (PR) Antagonism Beta-lactamase Follow-Up Assay, Ratio (AID 2283934);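 note: PR-UAS-bla HEK293T cells stimulated with 1 nM R5020 agonist for 16 hr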
Outline: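 Antagonist mode used 1 nM R5020 (final) as agonist on a beta-lactamase reporter line in HEK293T cells. Activity was taken from the substrate cleavage ratio after 16 hr exposure.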

[11] = TOX21_PR_BLA_Followup_Agonist_viability: Viability Assessment in the Tox21 HEK293 Progesterone Receptor (PR) Agonism Beta-lactamase Follow-Up Assay (AID 2283935);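 note: signal loss means lower viability so actives are cytotoxic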
Outline: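 Multiplexed viability counter-screen: ATP-coupled luciferase signal measured after 30 min at room temperature, following 16 hr compound treatment of PR-UAS-bla HEK293T cells grown in charcoal-stripped serum.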

PGR (gene 5241) [12] = target: PGR (gene 5241) (UniProt P06401); test: TOX21_PR_LUC_Followup_Antagonist: Tox21 HEK293 Progesterone Receptor (PR) Antagonism Luciferase Follow-Up Assay (AID 2283938);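 note: curve fitted upward as signal gain over DMSO baseline despite antagonist label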
Outline: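 Luminescence from ONE-Glo reagent, measured after 30 min at room temperature, served as readout. Cells (HEK293 carrying PR-A-luc) had been treated 16 h at 37C with DMSO-dissolved compounds. Activity was fitted against DMSO controls.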

[13] = TOX21_PR_LUC_Followup_Antagonist_viability: Viability Assessment in the Tox21 HEK293 Progesterone Receptor (PR) Antagonism Luciferase Follow-Up Assay (AID 2283940)
Outline: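 Cellular ATP, measured with luciferase-coupled CellTiter-Glo, served as the viability endpoint after HEK293-PR-A-luc cells were exposed to test compounds for 16 h at 37C.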

[14] = CCTE_Harrill_HTTr_Viability_MCF7: CCTE's 6-hour Cell Viability Assessment for the High-Throughput Transcriptomics (HTTr) Platform, in MCF-7 cells cultured in DMEM + 10% fetal bovine serum, Harrill Lab (AID 2284010; active = hit-call score of the fitted dose curve at least 0.9, where 1 is the maximum; inactive = score below 0.9)
Outline: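 Viability measured through PI dye exclusion by high-content imaging at 6 h post-dosing.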

[15] = CCTE_Harrill_HTTr_Apoptosis_MCF7: CCTE's 6-hour Apoptosis Assessment for the High-Throughput Transcriptomics (HTTr) Platform, in MCF-7 cells cultured in DMEM + 10% fetal bovine serum, Harrill Lab (AID 2284011; active = hit-call score of the fitted dose curve at least 0.9, where 1 is the maximum; inactive = score below 0.9)
Outline: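 Read-out: CellEvent Caspase 3/7 Green signal by high content imaging, gain-of-signal indicating apoptosis. MCF-7 cells, DMEM + 10% FBS, eight-point dilution series, 6 h exposure. Curves fitted bidirectionally relative to DMSO negative control.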

[16] = CCTE_Harrill_HTTr_CellCount_MCF7: CCTE's Cell Proliferation Assessment for the High-Throughput Transcriptomics (HTTr) Platform, Harrill Lab (AID 2284012);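 note: count of Hoechst-stained nuclei per well by high-content imaging in MCF-7 cells; cells exposed to compound for six hours; intended direction is loss of nuclei count meaning fewer cells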
Outline: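 Nuclei counting (Hoechst, high content imaging) in MCF-7 after a 6 h treatment at eight concentrations. Activity fitted bidirectionally, DMSO as negative control.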

Measured: AC50

Cellular tumor antigen p53 (Homo sapiens), sequence (P04637 whole entry, looked up): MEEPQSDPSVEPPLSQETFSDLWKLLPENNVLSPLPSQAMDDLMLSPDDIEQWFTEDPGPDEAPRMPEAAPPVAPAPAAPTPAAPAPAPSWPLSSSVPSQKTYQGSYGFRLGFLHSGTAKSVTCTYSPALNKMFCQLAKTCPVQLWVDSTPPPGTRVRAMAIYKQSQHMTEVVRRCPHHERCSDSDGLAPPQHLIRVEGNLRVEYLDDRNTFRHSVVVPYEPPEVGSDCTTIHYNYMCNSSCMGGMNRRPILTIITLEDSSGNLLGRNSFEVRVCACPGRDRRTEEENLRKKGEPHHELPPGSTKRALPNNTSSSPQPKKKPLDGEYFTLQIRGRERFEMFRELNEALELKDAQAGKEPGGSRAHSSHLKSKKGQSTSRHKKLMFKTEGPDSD
PGR (gene 5241), sequence (P06401 whole entry, looked up): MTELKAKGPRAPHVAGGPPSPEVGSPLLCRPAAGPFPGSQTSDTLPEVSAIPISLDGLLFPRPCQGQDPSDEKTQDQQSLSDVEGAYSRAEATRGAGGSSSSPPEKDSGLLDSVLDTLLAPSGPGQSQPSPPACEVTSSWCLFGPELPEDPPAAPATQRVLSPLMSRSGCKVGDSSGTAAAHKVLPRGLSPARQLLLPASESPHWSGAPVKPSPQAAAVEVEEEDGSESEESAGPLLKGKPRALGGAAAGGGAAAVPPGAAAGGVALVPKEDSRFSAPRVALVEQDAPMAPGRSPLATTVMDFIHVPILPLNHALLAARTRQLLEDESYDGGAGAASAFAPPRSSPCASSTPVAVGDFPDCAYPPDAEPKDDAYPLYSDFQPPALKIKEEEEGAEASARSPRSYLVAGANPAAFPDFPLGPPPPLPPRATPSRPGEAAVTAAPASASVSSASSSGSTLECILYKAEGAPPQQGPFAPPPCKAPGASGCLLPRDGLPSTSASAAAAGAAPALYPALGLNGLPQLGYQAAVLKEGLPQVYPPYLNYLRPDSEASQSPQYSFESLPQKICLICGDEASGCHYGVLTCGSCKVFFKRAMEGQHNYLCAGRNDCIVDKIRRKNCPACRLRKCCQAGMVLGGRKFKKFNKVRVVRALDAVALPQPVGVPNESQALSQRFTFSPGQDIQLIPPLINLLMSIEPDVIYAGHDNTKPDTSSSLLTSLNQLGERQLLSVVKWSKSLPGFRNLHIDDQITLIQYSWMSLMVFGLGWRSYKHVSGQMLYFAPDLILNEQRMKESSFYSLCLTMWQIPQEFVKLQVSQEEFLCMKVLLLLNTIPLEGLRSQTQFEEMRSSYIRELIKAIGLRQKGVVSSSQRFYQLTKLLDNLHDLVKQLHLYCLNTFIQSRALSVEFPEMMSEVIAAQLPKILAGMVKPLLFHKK

CN1C(=O)CN=C(c2ccccc2)c2cc(Cl)ccc21
active: [4] 23 µM
inactive: [1] | [2] | [3]

CCCCCCCCn1cc[n+](C)c1
inactive: [7]
active: [5] 9.49 µM [middle of 4 runs] | [6] 14.7 µM [middle of 4 runs]

CCC(N)Cc1c[nH]c2ccccc12 (configuration not stated)
inactive: [5] | [6] | [8] | [7]

Cn1cc(C2=C(c3cn(C4CCN(Cc5ccccn5)CC4)c4ccccc34)C(=O)NC2=O)c2ccccc21
inactive: [5] | [8] | [7]
active: [6] 12 µM

CC(=O)OO
inactive: [5] | [6] | [8] | [7]

CC(C)(Cl)[N+](=O)[O-]
inactive: [5] | [6] | [9] | [7]

S=C=Nc1ccccc1
inactive: [5] | [6] | [9]

O=C(N[C@H]1N=C(c2ccccc2F)c2cccc3c2N(CC3)C1=O)c1cc2ccccc2[nH]1
inactive: [5] | [6] | [8] | [7]

ClP(Cl)(Cl)(Cl)Cl
inactive: [5] | [6] | [7]

CCC(Cl)[N+](=O)[O-] (configuration not stated)
inactive: [5] | [6] | [8] | [9] | [7]

CCN
inactive: [5] | [6] | [8] | [7]

O=C(Cl)C(Cl)Cl
inactive: [5] | [6] | [8] | [9] | [7]

C[C@]12C=CC(=O)C=C1CC[C@@H]1[C@@H]2CC[C@@]2(C)[C@H]1CC[C@]2(C)O
inactive: [5] | [6] | [8] | [7] | PGR (gene 5241) [10] | [11] | PGR (gene 5241) [12] | [13]

CCCN1CCC[C@H](c2cccc(O)c2)C1
inactive: [5] | [6] | [8] | [7]

O=C1OC(c2ccc(O)c(S(=O)(=O)O)c2)(c2ccc(O)c(S(=O)(=O)O)c2)c2c(Br)c(Br)c(Br)c(Br)c21
inactive: [5] | [6] | [9] | [7]

CC[C@H]1C[C@@H]2C[C@H]3c4[nH]c5ccc(OC)cc5c4CCN(C2)[C@@H]13
inactive: [5] | [6] | [7]

CCCN(CCC)CCc1c[nH]c2ccccc12
inactive: [5] | [6] | [9] | [7]

CN1c2ccccc2C(NCCCCCCC(=O)O)c2ccc(Cl)cc2S1(=O)=O (configuration not stated)
inactive: [5] | [6] | [8] | [7]

Cc1ccc2cc(C)ccc2c1
inactive: [5] | [6] | [8] | [9] | [7] | [14] | [15] | [16]

NCC1(CC(=O)O)CCCCC1
inactive: [5] | [6] | [8] | [7]

COc1c(C(C)(C)C)cc([N+](=O)[O-])c(C)c1[N+](=O)[O-]
inactive: [5] | [6] | [9] | [7]

OC(c1ccccc1)(c1ccccc1)C1CCNCC1
inactive: [5] | [6] | [8] | [7]

CCOc1cc(OP(=S)(OC)OC)nc(CC)n1
inactive: [5] | [6] | [7]

CON(C)C(=O)Nc1ccc(Cl)cc1
inactive: [5] | [6] | [8] | [7]

CCCCCCCCCBr
inactive: [5] | [6] | [9] | [7]

Cc1c(N)nc([C@H](CC(N)=O)NC[C@H](N)C(N)=O)nc1C(=O)N[C@H](C(=O)N[C@H](C)[C@@H](O)[C@H](C)C(=O)N[C@H](C(=O)NCCc1nc(-c2nc(C(=O)NCCC[S+](C)C)cs2)cs1)[C@@H](C)O)[C@@H](O[C@@H]1O[C@@H](CO)[C@@H](O)[C@H](O)[C@@H]1O[C@H]1O[C@H](CO)[C@@H](O)[C@H](OC(N)=O)[C@@H]1O)c1cnc[nH]1
active: [5] 195 nM and 1.16 µM | [6] 98.3 nM and 922 nM | [8] 86.5 nM and 808 nM | [7] 219 nM and 730 nM

CCOP(=O)(OCC)OP(=O)(OCC)OCC
inactive: [5] | [6] | [8] | [7]

Cc1ncc(CNC(=O)N(CCCl)N=O)c(N)n1
inactive: [5] | [6] | [8] | [7]
